# Laboratory results: ChEMBL document CHEMBL3988442, “University of Dundee, Small-Polar-MMV Screening Library” (2021)
# Among all 66,000 compounds or so, about 960 (1.5%) showed an effect of 50% or more. This is one part of a sample in which strong results are shown more often than they occur.
# Test system: Trypanosoma brucei
# Assay: Trypanosoma brucei 72 hour study
# Assay type: functional, organism-based
# Parameters: scale not given: in the data most compounds retested in dose-response had high values
SMILES,"Percent Effect (30.3 µM, […])","Percent Effect (30 µM, 30.03 µM)"
O=C(O)C(F)(F)F.O=C(O)C(F)(F)F.O=C(c1cccnc1)N1CCn2nnc(COc3ccccn3)c2C1,,20.03%
CC(C)CCNc1nc(C(=O)NC2CC2)cs1,,-29.09%
CNC(=O)[C@@H]1C[C@H]2CN(Cc3ccc(C)s3)C[C@H]2N1C(C)=O.O=C(O)C(F)(F)F.O=C(O)C(F)(F)F,-19.68%,
Cc1ccc(-c2nnc(CN3CC(n4cc(C)cn4)C3)o2)cc1,,-4.601%
CCN(Cc1c(F)cccc1Cl)c1cc(C2CCNCC2)nc(C)n1,,88.22%
CN(C)C(=O)COC[C@H]1CC[C@@H]2[C@@H](CCN2Cc2ccco2)O1.O=C(O)C(F)(F)F,,-23.12%
CC1=Nc2c(c(=O)[nH]n2C2CCCC2)C(c2ccc(O)cc2)S1 (configuration not stated),,-3.6%
CC(C)SCC(=O)NCc1cc2n(n1)CCCN(C1CCCCC1)C2,,-6.203%
CCN1CCC(NC(=O)c2ccc(F)cc2I)CC1,,29.33%
Cc1cc(S(=O)(=O)N(CC(N)=O)CC(C)C)ccc1Br,1.83%,
CCCc1cncnc1N1CCC(NCCc2ccc(O)cc2)CC1,,-6.649%
COc1ccc(CC(=O)N2Cc3nccn3CC(CN(C)C)C2)cc1.O=C(O)C(F)(F)F (configuration not stated),,-47.37%
CCc1nc(NCC(=O)N2CCOCC2)c2c(n1)c(C)nn2CC,,60.24%
O=C(NCc1cccs1)[C@H]1CO[C@H]2CCN(C3CCCC3)C[C@H]2C1.O=C(O)C(F)(F)F,-53.03%,
O=c1[nH]ncc(NCCOc2ccc3c(c2)CCC3)c1Cl,,6.404%
CCCn1ccnc1-c1cccc(NC(=O)C2CCCOC2)c1 (configuration not stated),-87.17%,
CN(C)[C@@H]1CN(C(=O)CCc2ccccc2)[C@@H]2CCCO[C@H]12.O=C(O)C(F)(F)F,-48.96%,
NC1(C(=O)NCC2CCCN(Cc3cccc4nonc34)C2)CCC1 (configuration not stated),,54.97%
O=C(c1ccc[nH]1)N1CCCC(c2cc(C(F)(F)F)[nH]n2)C1 (configuration not stated),,38.21%
CCN(CC)S(=O)(=O)c1ccc(CCC(=O)NCc2cc(C)on2)cc1,-181.3%,
O=C(Nc1cccc(CN2CCOC2=O)c1)N1CCCC1,,-2.123%
Cc1cc(C2NC(=O)CN2Cc2ccc(Br)cc2)cc(C)c1O (configuration not stated),,94.42%
Cl.Clc1ccc(-c2ccc(C3CNCCO3)nc2)cc1 (configuration not stated),98.64%,
Cc1ccc(CN2C[C@@H]3COC[C@@H](CC(=O)N4CCOCC4)[C@@H]3C2)s1.O=C(O)C(F)(F)F,,-11.98%
O=C(O)C(F)(F)F.O=C(O)C(F)(F)F.c1cnc(N2C[C@H]3CCN(CCN4CCCC4)C[C@H]3C2)cn1,4.729%,
COCC1N(S(=O)(=O)c2cn(C)cn2)[C@H]2CC[C@]1(O)CC2 (some centres not stated),-23.23%,
Fc1ccccc1C1NCCc2cc3c(cc21)OCCO3 (configuration not stated),18.61%,
